The source made the active and inactive calls. Cut-off read from the data, not from the text of the source: active = activation above about 85%; inactive = the rest.
Biological target: Peroxisome proliferator-activated receptor gamma (Homo sapiens) (UniProt P37231)
Assay: partial agonism at human PPARgamma receptor – cell-based, luciferase reporter, luminescence, primary screen (AID 504452);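 note: Cos-1 cells carrying PPARgamma and a response element luciferase reporter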
Details: cell-based PPARg luciferase reporter, at 5 µM, stronger effect = higher value; activation (% of full agonist control): measured here: relative to full agonist control

Peroxisome proliferator-activated receptor gamma (Homo sapiens), sequence (P37231 whole entry, looked up): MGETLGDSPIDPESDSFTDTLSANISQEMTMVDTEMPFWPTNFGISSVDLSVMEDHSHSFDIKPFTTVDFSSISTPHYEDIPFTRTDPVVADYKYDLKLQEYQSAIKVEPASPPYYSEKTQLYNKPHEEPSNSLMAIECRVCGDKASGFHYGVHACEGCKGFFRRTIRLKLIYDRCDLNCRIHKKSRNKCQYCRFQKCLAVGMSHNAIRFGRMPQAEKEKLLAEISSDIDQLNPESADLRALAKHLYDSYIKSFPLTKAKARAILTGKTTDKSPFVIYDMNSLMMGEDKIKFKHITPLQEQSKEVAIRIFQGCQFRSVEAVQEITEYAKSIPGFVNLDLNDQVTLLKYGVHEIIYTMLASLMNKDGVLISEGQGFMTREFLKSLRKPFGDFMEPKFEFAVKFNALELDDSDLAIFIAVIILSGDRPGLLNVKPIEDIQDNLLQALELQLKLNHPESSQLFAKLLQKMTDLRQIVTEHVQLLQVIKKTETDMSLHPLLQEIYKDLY

Row | Structure (SMILES) | activation (% of full agonist control) | activation (% of partial agonist control)
1 | CC(Oc1ccc2c(c1)oc(=O)c1ccccc12)C(=O)NC(Cc1c[nH]c2ccc(O)cc12)C(=O)O (stereo not drawn) | 49.2% | 109% (active)
2 | COc1ccc(CN(Cc2ccccn2)C(=O)CN2C(=O)C(C)Oc3ccccc32)cc1 (stereo not drawn) | 38.6% | 85.4% (active)
3 | O=C(NC(Cc1c[nH]c2ccccc12)C(=O)O)/C(=C/c1ccc(F)cc1)NC(=O)c1ccccc1 (stereo not drawn) | 32.2% | 71.2% (inactive)
4 | Cc1ccc(C(=O)NCc2cccc(C(F)(F)F)c2)cc1S(=O)(=O)N1CCCCC1 | 25.6% | 56.7% (inactive)
5 | CC1Cc2cc(/C(O)=C3/C(=O)C(=O)N(CCN4CCOCC4)C3c3ccc(N(C)C)cc3)ccc2O1 (stereo not drawn) | 29.1% | 64.3% (inactive)
6 | CC(=O)c1ccc(N2CCN(C(=O)C3CCCN(S(=O)(=O)c4cnc[nH]4)C3)CC2)cc1 (stereo not drawn) | 25.1% | 55.5% (inactive)
7 | COc1ccc(C2C(C(=O)N3CCC(C(N)=O)CC3)CC(=O)N2c2ccc(OC)cc2)cc1 (stereo not drawn) | 25.5% | 56.5% (inactive)
8 | COc1ccc(CN2CCN(Cc3ccc(C)cc3)C(CCO)C2)cc1OC (stereo not drawn) | 33.7% | 74.6% (inactive)
9 | CSCc1c(C(=O)Nc2ccc(N3CCOCC3)cc2)oc2ccccc12 | 33.5% | 74.2% (inactive)
10 | Cc1cc(C)c2nc(N3C(=O)C(O)=C(C(=O)c4ccco4)C3c3cccc(O)c3)sc2c1 (stereo not drawn) | 29% | 64.1% (inactive)
11 | COc1ccc(CN(C)C(=O)[C@H](Cc2ccccc2)NC(=O)c2ccco2)c(OC)c1 | 32.8% | 72.7% (inactive)
12 | O=C(COc1coc(CN2CCc3ccccc3C2)cc1=O)Nc1ccc(F)cc1F | 44.3% | 98.2% (active)
13 | O=C(NCCCn1ccnc1)C(=O)NCC(c1ccco1)N1CCN(c2ccccc2)CC1 (stereo not drawn) | 28.4% | 62.9% (inactive)
14 | CCn1cc(C(=O)N2CCN(c3ccc(OC)cc3)CC2)c2cc(OC)c(OC)cc2c1=O | 27.6% | 61% (inactive)
15 | Cc1ccc(CN2C(=O)N/C(=C\c3cccn3-c3cccc(C(=O)O)c3)C2=O)cc1 | 36.9% | 81.8% (inactive)
16 | O=C(c1cc2n(n1)C(C(F)(F)F)CC(c1ccco1)N2)N1CCc2ccccc2C1 (stereo not drawn) | 37.2% | 82.3% (inactive)
17 | COc1cc2c(C(=O)N3CCN(c4ccccc4F)CC3)cn(C)c(=O)c2cc1OC | 24.1% | 53.4% (inactive)

Row | Structure (SMILES) | activation (% of full agonist control) | activation (% of partial agonist control)
18 | CN1CCN(S(=O)(=O)c2ccc(Sc3nc4ccccc4[nH]3)c3nsnc23)CC1 | 43.8% | 96.9% (active)
19 | O=C(c1ccccc1)c1ccc(NCCCn2ccnc2)c([N+](=O)[O-])c1 | 26.9% | 59.6% (inactive)
20 | CC(C(=O)N1CCN(c2ccccc2)CC1)N1C(=O)C2CC=CCC2C1=O (stereo not drawn) | 32.1% | 71.1% (inactive)
21 | O=C(O)COc1ccccc1/C=C1\SC(=S)N(NC(=O)c2ccccc2O)C1=O | 41.4% | 91.7% (active)
22 | CCOc1cccc(/C(O)=C2/C(=O)C(=O)N(CCN3CCOCC3)C2c2ccncc2)c1 (stereo not drawn) | 41.3% | 91.4% (active)
23 | O=c1[nH]c2cc3c(cc2cc1CN(Cc1ccccc1)Cc1nnnn1Cc1ccco1)OCCO3 | 35.1% | 77.6% (inactive)
24 | O=S(=O)(NCC(c1ccco1)N1CCc2ccccc2C1)c1ccc(F)cc1 (stereo not drawn) | 29.9% | 66.1% (inactive)
25 | O=C(NC(Cc1ccccc1)C(=O)O)/C(=C/c1ccc(Cl)cc1)NC(=O)c1ccco1 (stereo not drawn) | 24.4% | 54% (inactive)
26 | O=C(NC(Cc1ccccc1)C(=O)N1CCN(c2ccccc2O)CC1)c1ccccc1 (stereo not drawn) | 40.7% | 90.2% (active)
27 | O=c1c2cn(Cc3ccc(F)cc3)c3ccccc3c-2nn1Cc1ccc(F)cc1 | 40.3% | 89.3% (active)
28 | O=C(c1cccc(S(=O)(=O)Nc2ccccc2Cl)c1)N1CCN(c2ccccc2O)CC1 | 28.5% | 63.2% (inactive)
29 | Cc1cccn2c(=O)c(/C=C(\C#N)C(=O)NC3CCS(=O)(=O)C3)c(Oc3ccc(F)cc3)nc12 (stereo not drawn) | 34.6% | 76.7% (inactive)
30 | Cc1[nH][nH]c(=O)c1C(c1c(C)[nH][nH]c1=O)c1cn(Cc2cccc3ccccc23)c2ccccc12 | 37.6% | 83.3% (inactive)
31 | Cc1nn(Cc2cccc(C(=O)Nc3ccn(Cc4ccccc4F)n3)c2)c(C)c1[N+](=O)[O-] | 32.8% | 72.6% (inactive)
32 | Cc1ccc2nc(N3C(=O)C(O)=C(C(=O)c4ccco4)C3c3cccc(O)c3)sc2c1 (stereo not drawn) | 46.7% | 103% (active)
33 | Cc1cccc(N2CCN(C(=O)c3cccc(N4C(=O)C5CC=CC(C)C5C4=O)c3)CC2)c1C (stereo not drawn) | 16.4% | 36.3% (inactive)
34 | CC(C)C[C@H](NC(=O)N1CC(=O)Nc2ccccc21)C(=O)N[C@@H](Cc1c[nH]c2ccccc12)C(=O)O | 31.3% | 69.4% (inactive)
